Bioassay records deposited in PubChem by Broad Institute.
C diff HTS: blocks growth of Clostridium difficile. Clostridium difficile clinical isolate growth, OD600, 24 h; stronger effect = lower value. growth activity, negative = inhibition, % at 16 µg/mL (by protocol). actives 0.25% (n = 86,000). AID 1259249;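 active means mean growth activity at or below -80% and every replicate also at or below -80%; inconclusive means mean at or below -80% but some replicate above -80%; inactive means mean growth activity above -80%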
T cruzi growth-1: blocks T. cruzi growth in NIH3T3 culture | T. cruzi beta-gal in NIH3T3, GalScreen luminescence, 90 h | inhibition, % at 8.34 µM | actives 5.9% (n = 77,000) | AID 624255;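 active means mean inhibition above about 93%, with at least 55% of replicates each passing it, limit read from the data, passing the limit was not always enough; inconclusive means only one of those two conditions holds; inactive means neither condition holds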
Pf Dd2 growth: blocks growth of Plasmodium falciparum Dd2 parasites; P. falciparum Dd2 growth, SYBR Green, 72 h; stronger effect = lower value; actives 2.3% (n = 94,000); activity change, % at 10 µM; in the data active means activity change below about -80%; inconclusive means no clear call, values can overlap the other calls
T cruzi growth-2: blocks T. cruzi growth in NIH3T3 host cells. inhibition, % at 8.35 µM. actives 72% (n = 5,600). shares compounds with T cruzi growth-1. T. cruzi beta-gal in NIH3T3, GalScreen luminescence, 90 h. AID 651739;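 active means mean replicate inhibition above about 95% and at least 55% of replicates individually reaching it, limit read from the data; inconclusive means only one of the two criteria is met; inactive means neither criterion is met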
T cruzi growth-3: Trypanosoma cruzi proliferation inhibition; shares compounds with T cruzi growth-1; T. cruzi beta-gal in NIH3T3, GalScreen luminescence, 90 h; inhibition, % at 2.09 µM; actives 21% (n = 5,600);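 active means mean inhibition above about 95%, with at least 55% of replicates also reaching it, limit read from the data; inconclusive means meets just one of the two conditions; inactive means meets neither condition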
NIH3T3 tox: kills mouse NIH/3T3 fibroblasts | shares compounds with T cruzi growth-1 | NIH/3T3 viability, CellTiter-Glo ATP luminescence, 90 h | cytotoxicity (signal decrease), % at 8.35 µM | actives 14% (n = 5,600) | AID 651742;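 active means mean signal decrease across replicates above about 35% based on untreated-well scatter, with enough replicates individually passing, limit read from the data; inconclusive means no rule stated though some were filed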
3T3 cytotox 2: NIH/3T3 (mouse) viability loss | shares compounds with T cruzi growth-1 | actives 56% (n = 5,600) | NIH/3T3 viability, CellTiter-Glo ATP luminescence, 90 h | inhibition, % at 24.9 µM;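 active means mean loss of cell viability signal at or above a set limit, and enough replicates individually reaching it; inconclusive means meets only the mean limit or only the replicate share; inactive means meets neither condition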
A number is an active result; 0 = inactive; ? = inconclusive; - = no result given. Shown are actives, neighbours in structure and some others; about 6.7% of the full set was active somewhere.

SMILES	C diff HTS	T cruzi growth-1	Pf Dd2 growth	T cruzi growth-2	T cruzi growth-3	NIH3T3 tox	3T3 cytotox 2
COc1ccc(CN(C)C[C@H]2OCCCC[C@H](C)Oc3ccc(NC(=O)C4CCCCC4)cc3C(=O)N([C@@H](C)CO)C[C@H]2C)cc1	0	102.4	0	?	0	0	27.1
CCC(=O)N1CCCCN2[C@@H](CO)[C@@H](c3ccc(-c4ccc(F)cc4)cc3)[C@@H]2C1	0	106.9	0	0	0	0	69.6
C[C@H](CO)N1C[C@H](C)[C@@H](CN(C)C(=O)Nc2cccc3ccccc23)Oc2ccc(NC(=O)CCN3CCOCC3)cc2CC1=O	0	-	0	-	-	-	-
C[C@H](CO)N1C[C@H](C)[C@@H](CN(C)S(=O)(=O)c2ccc(Cl)cc2)OCCCC[C@H](C)Oc2ccc(NC(=O)c3ccncc3)cc2C1=O	0	0	0	-	-	-	-
C[C@@H]1CN([C@@H](C)CO)C(=O)Cc2cc(NC(=O)C3CC3)ccc2O[C@H]1CN(C)Cc1ccc(-c2ccccc2)cc1	0	114	0	102	0	0	103
Cc1noc(C)c1S(=O)(=O)N(C)C[C@@H]1Oc2ccc(NS(=O)(=O)c3ccc(F)cc3)cc2CC(=O)N([C@H](C)CO)C[C@H]1C	0	0	0	-	-	-	-
CCS(=O)(=O)N1CCCCN2[C@H](C1)[C@H](c1ccc(-c3cccc(C#N)c3)cc1)[C@@H]2CO	0	107	0	0	0	0	0
N#C[C@H]1[C@H](c2ccc(C#Cc3ccccc3F)cc2)[C@@H](CO)N1C(=O)C1CC1	0	102	0	100	100	0	0
C[C@H]1CCCCO[C@@H](CN(C)CC2CCCCC2)[C@@H](C)CN([C@@H](C)CO)C(=O)c2cc(NC(=O)c3ccccc3)ccc2O1	0	0	?	-	-	-	-
N#C[C@H]1N[C@@H](CO)[C@H]1c1ccc(C#Cc2ccccc2F)cc1	0	100	0	103	109	0	0
CCCC#Cc1ccc([C@H]2[C@H]3CN(S(=O)(=O)Cc4ccccc4)CCCCN3[C@H]2CO)cc1	0	100	0	104	0	?	76
COc1ccc(C#Cc2cnc3c(c2)C(=O)N([C@@H](C)CO)C[C@@H](C)[C@H](CN(C)C(C)=O)O3)cc1	0	0	0	-	-	-	-
C[C@H](CO)N1C[C@H](C)[C@@H](CN(C)Cc2ccccc2)Oc2ccc(NS(=O)(=O)c3ccc(F)cc3)cc2CC1=O	0	109	0	96	0	0	0
C[C@@H]1CN([C@@H](C)CO)C(=O)c2cc(NC(=O)Nc3cccc4ccccc34)ccc2O[C@@H](C)CCCCO[C@H]1CN(C)Cc1ccc(C(=O)O)cc1	0	0	0	-	-	-	-
CO[C@H](CN(C)C(=O)c1ccc2c(c1)OCO2)[C@H](C)CN([C@@H](C)CO)S(=O)(=O)c1ccc(F)cc1	-	0	0	-	-	-	-
COc1ccccc1-c1cn(CC[C@@H]2CC[C@H](NS(=O)(=O)c3ccccc3C)[C@@H](CO)O2)nn1	0	-	0	-	-	-	-
C[C@@H]1CCCCO[C@@H](CN(C)S(=O)(=O)c2cccs2)[C@H](C)CN([C@@H](C)CO)C(=O)c2cc(NS(=O)(=O)c3cn(C)cn3)ccc2O1	0	-	0	-	-	-	-
CCCNC(=O)N1C[C@H]2[C@@H](c3ccccc31)[C@@H](CO)N2C(=O)Cc1ccccn1	0	0	0	-	-	-	-
CC(C)NC(=O)N1CCCCN2[C@H](CO)[C@@H](c3ccc(C#C[C@H](C)O)cc3)[C@H]2C1	0	0	0	-	-	-	-
CC(=O)N1[C@H](C(=O)NC2CCCCC2)[C@@H](CO)[C@@H]2Cn3c(cccc3=O)[C@@H]21	0	0	0	-	-	-	-
CCC(=O)N(C)C[C@H]1[C@H](c2ccc(-c3cccnc3)cc2)[C@@H](CO)N1C(C)=O	0	0	0	-	-	-	-
CCCC(=O)N1CC2(CN(C)C2)c2c(n(C)c3cc(OC)ccc23)[C@H]1CO	0	-	0	-	-	-	-
O=S(=O)(Cc1ccccc1)N1CCCCN2[C@H](CO)[C@H](c3ccc(C#Cc4ccccc4)cc3)[C@H]2C1	0	0	0	-	-	-	-
COc1cccc(NC(=O)N(C)C[C@@H]2OCc3ccccc3-c3c(n(C)c4ccccc34)C(=O)N([C@@H](C)CO)C[C@@H]2C)c1	0	0	0	-	-	-	-
C[C@@H]1CN([C@@H](C)CO)C(=O)c2cc(NS(=O)(=O)c3ccc(F)cc3)ccc2O[C@@H](C)CCCCO[C@H]1CN(C)S(=O)(=O)c1ccc(Cl)cc1	0	0	0	-	-	-	-
SMILES	C diff HTS	T cruzi growth-1	Pf Dd2 growth	T cruzi growth-2	T cruzi growth-3	NIH3T3 tox	3T3 cytotox 2
C[C@@H]1CN([C@H](C)CO)C(=O)c2cccc(NS(=O)(=O)c3ccccc3)c2O[C@@H]1CN(C)S(=O)(=O)c1cccs1	0	0	0	-	-	-	-
CCS(=O)(=O)N1CCCCN2[C@H](CO)[C@H](c3ccc(C#Cc4ccccc4OC)cc3)[C@H]2C1	0	0	0	-	-	-	-
Cc1ccccc1S(=O)(=O)N1CCCCN2[C@H](CO)[C@H](c3ccc(-c4cccnc4)cc3)[C@H]2C1	0	100	0	108	0	0	80
CCCC(=O)Nc1ccc2c(c1)C(=O)N(C)C[C@H](OC)[C@@H](C)CN(C(=O)c1ccccc1F)[C@@H](C)CO2	0	0	0	-	-	-	-
CC(C)NC(=O)N1CCCCN2[C@H](CO)[C@@H](c3ccc(C#Cc4ccccc4F)cc3)[C@@H]2C1	0	102.2	0	108.2	0	0	104.8
C[C@H]1CN([C@@H](C)CO)C(=O)c2cccc(NS(=O)(=O)c3cccs3)c2O[C@H]1CN(C)CC1CCCCC1	0	0	0	-	-	-	-
COc1ccc(S(=O)(=O)N2CC[C@@H]3[C@H](CO)Nc4ccc(-c5ccc(C#N)cc5)cc4[C@@H]32)cc1	0	109.4	0	100.9	103.1	42.3	49.4
CN(C)C(=O)c1cccc(-c2ccc3c(c2)[C@@H]2[C@@H](CCN2S(=O)(=O)c2ccccc2)[C@@H](CO)N3)c1	0	108.1	0	103.5	?	0	0
C[C@@H]1CCCCO[C@@H](CN(C)S(=O)(=O)c2cccs2)[C@@H](C)CN([C@H](C)CO)C(=O)c2cc(NC(=O)Cc3ccccc3)ccc2O1	0	0	0	-	-	-	-
CO[C@H](CN(C)Cc1ccc2c(c1)OCO2)[C@H](C)CN(C(=O)Nc1ccc(F)cc1)[C@@H](C)CO	-	0	0	-	-	-	-
CN(C)C(=O)c1ccc(-c2ccc([C@H]3[C@@H](CO)N4CCCCN(C(=O)C5CC5)C[C@@H]34)cc2)cc1	0	0	0	-	-	-	-
CCCNC(=O)[C@@H]1[C@@H](CO)[C@@H]2Cn3c(ccc(-c4cccc(F)c4)c3=O)[C@H]1N2CCC	0	0	0	-	-	-	-
COc1cccc(-c2ccc3c(c2)O[C@H](CN(C)Cc2cncnc2)[C@H](C)CN([C@H](C)CO)S3(=O)=O)c1	0	0	0	-	-	-	-
COc1ccc(CN(C)C[C@H]2OCCCC[C@H](C)Oc3ccc(NC(=O)C4CCCCC4)cc3C(=O)N([C@H](C)CO)C[C@@H]2C)cc1	0	0	0	-	-	-	-
